In PubChem BioAssay AID602393 (Broad Institute, 2012):
In all, about 350,000 compounds went through this assay and about 7,000 (2%) were called active. The full list was thinned out, with actives kept by preference. Unmarked numbers belong to inactive results. Rule as the data show it: active = activation above about 40%; inconclusive = no clear call, values can overlap the other calls; inactive = below that.

assay: Bmi1 luciferase reporter increase in mESCs, primary screen, esBAF inhibitor project, mouse ES cells, Bmi1 luciferase knock-in, single point (AID 602393); conditions: 24 h, at 12.5 µM, stronger effect = higher value, 100% = twice the neutral-well signal;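 also: 0% = median of the plate's neutral control wells and 100% = double that signal; a rise in the Bmi1 reporter signal indicates esBAF inhibition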

Structure (SMILES) | reporter increase
COc1ccc(S(=O)(=O)N[C@@H]2CC[C@@H](CC(=O)NCCc3ccccc3)O[C@@H]2CO)cc1 | 3.19%
O=C(NCCCc1ccccc1)c1cc(COc2c(F)cccc2F)on1 | 17.5%
Cc1cccc(NC(=O)c2ccc3ccccc3n2)n1 | 25.2%
O=C(Nc1ccncc1)c1cc2ccccc2o1 | 75.6% (active)
CO[C@@H]1CN(C)C(=O)c2cc(NC(=O)C3CCCCC3)ccc2OC[C@@H](C)N(C(=O)Nc2ccc(C(F)(F)F)cc2)C[C@H]1C | 9.31%
CCOC(=O)c1c(N)nn(C(=O)c2ccccc2)c1-c1ccccc1 | -1.4%
Cc1cc(C)cc(NC(=O)NC2CCCCCCC2)c1 | 15.2%
CCSc1nsc(NC(=O)Nc2cccc(C(C)=O)c2)n1 | 7.31%
CN(C)C(=O)CCc1ccc2c3c([nH]c2c1)[C@]1(CCc2ccccc2)[C@@H](C(=O)N2CCCCC2)C[C@H](CC(=O)NCCC2=CCCCC2)C(=O)N1CC3 | 67.9% (active)
CN(C)C(=O)c1cccc(-c2ccc3c(c2)[C@H]2[C@H](CCN2C(=O)c2cccnc2)[C@H](CO)N3)c1 | -0.408%
COc1ccccc1-c1cnn2c(N3CCOCC3)cc(C)nc12 | 57.3% (active)
C[C@@H](NC(=O)[C@@H]1[C@@H](CO)[C@@H]2Cn3c(ccc(C4=CCCCC4)c3=O)[C@@H]2N1C)c1ccccc1 | 1.48%
C[C@@H]1CN([C@H](C)CO)C(=O)c2cc(NC(=O)Cn3cnnn3)ccc2O[C@@H]1CN(C)CC1CC1 | -4.62%
CN1CCN(S(=O)(=O)c2ccc(NC(=O)c3ccco3)cc2)CC1 | 7.27%
CCn1ccnc1CN(C)C(=O)c1ccc2nc(Cc3ccc(OC)cc3)oc2c1 | -2.21%
C/C=C/c1ccc2c(c1)O[C@H](CN(C)C(=O)CN(C)C)[C@H](C)CN([C@@H](C)CO)S2(=O)=O | 0.684%
COc1ccc(NC(=O)CCNC(=O)Cn2ccc3ccccc3c2=O)c(OC)c1 | -7.83%
Cc1nn(Cc2ccc(Cl)c(Cl)c2)c(C)c1NC(=O)c1cc(C2CC2)on1 | 7.59%
N#C[C@H]1[C@@H](c2ccc(-c3ccccc3F)cc2)[C@H](CO)N1C(=O)c1ccccn1 | -5.75%
Cc1ccc(OC(=O)c2c(C)nn(-c3ccccc3)c2C)cc1 | 65% (active)

Structure (SMILES) | reporter increase
COc1ccc(Nc2ncnc3sc(C)cc23)cc1 | 66.1% (active)
C[C@H](CO)N1C[C@H](C)[C@@H](CN(C)C(=O)Nc2ccc3c(c2)OCO3)OCCCC[C@H](C)Oc2ccc(NC(=O)Nc3ccc(F)cc3)cc2C1=O | 4.31%
O=C(O)C1CCN(C(=O)OCc2ccccc2)CC1 | 59.3% (active)
COCC(=O)Nc1ccc2c(c1)C(=O)N(C)[C@@H]1CC[C@H](CC(=O)NCC3CC3)O[C@@H]1CO2 | -2.01%
COc1ccccc1N1CCN(C(=O)Cn2nnc(-c3cccs3)n2)CC1 | 3.41%
Cc1ccc(C(=O)Nc2ccc3c(c2)OCCO3)cc1S(=O)(=O)N1CCOCC1 | 70.5% (active)
CC(C)NC(=O)N(C)C[C@H]1Oc2ncc(C#CC3CC3)cc2C(=O)N([C@H](C)CO)C[C@@H]1C | -3.17%
O=C(CN1CCCCCC1)Nc1ccc(Br)cc1[N+](=O)[O-] | -0.566%
COCC(=O)N[C@@H]1C=C[C@@H](CC(=O)N2CCCCC2)O[C@@H]1CO | 0.0415%
COc1cccc(NC(=O)C(=O)c2cn(CC(=O)N3CCOCC3)c3ccccc23)c1 | 20.7%
CCOc1ccc(OCc2ccc(C(=O)Nc3cccc(C)n3)o2)cc1 | 37.5%
Cc1cc(NC(=O)c2ccc(F)cc2)ccc1NC(=O)c1ccco1 | -3.11%
COc1cc(OC)cc(C(=O)NNC(=O)Cc2cccs2)c1 | 3.48%
Cc1noc(C)c1NC(=O)Nc1ccc2c(c1)C(=O)N([C@H](C)CO)C[C@H](C)[C@H](CN(C)S(=O)(=O)c1cccs1)O2 | 1.55%
O=C(C[C@@H]1CC[C@@H](NC(=O)c2cccnc2)[C@H](CO)O1)NCCN1CCCCC1 | -6.27%
COc1cccc(-c2cnc3c(c2)C(=O)N([C@H](C)CO)C[C@H](C)[C@H](CN(C)C(=O)NC(C)C)O3)c1 | -3.06%
O=C(C[C@H]1CC[C@@H](NC(=O)c2ccncc2)[C@@H](CO)O1)Nc1ccccc1 | -0.301%
Cc1csc2nc(COC(=O)c3cccc(N(C)C)c3)cc(=O)n12 | 82.1% (active)
C[C@H](CO)N1C[C@H](C)[C@@H](CN(C)Cc2cccc3c2OCCCO3)OCc2cn(nn2)CCCC1=O | -0.925%
O=C(Nc1cccc(Cl)c1)N1C[C@@H]2[C@H](c3ccccc31)[C@H](CO)N2C(=O)C1CC1 | -2.51%
